Data on 40 sequences can be found in the supplement of paper PMC6555819.

This assay relates to VDR:RXRa (NR concentration 270 nM, RXRa partner concentration 90 nM). Put plainly: PBM binding z-score (relative to random genomic background probes); higher = stronger binding; sequences stand for … in GC…GCGATTGACAGCGTAGAATGAAGG
The protocol: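 Protein-binding microarray (Agilent 4x180K custom design, double-stranded 60-nt probes: 5' GC cap, 34-nt variable region, 24-nt constant primer region; full probe sequence given). Purified or IVT nuclear receptor:RXRα heterodimers (3:1 NR:RXRα, mostly 270:90 nM) or homodimers were incubated for 1 h in PBS with 2% milk and no ligand, then detected with Alexa488 antibodies. Fluorescence from o1-orientation probes (~5 replicates averaged) was converted to z-scores against 500 random hg19 background probes. Variable regions are seed direct-repeat (DR0–DR5) sites, all their single-nucleotide variants and half-site ablations.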
The sequence ATATGTAGGTTATCGTGTCATTCAGTTTGCGCAT returned a PBM binding z-score of 2.28. In the case of CCGACTGGGCCATCAGGTCATTGATATCAACGTT it was 1.63; in that of CCTCGGGGGACAACAGGAGGTCAGAGCTGCCAGA, 2.71; in that of ATATGTAGGTTACATCCGGGTCATTAAGGCTATG, 4.54.

TCATATAGGTAAAGGTTAAAGTCGAACGATATGA showed a PBM binding z-score of 1.98. In the case of GCAGACAGGCGAAACGCAGGTAACTCAGGGTGGC it was -0.853. In the case of AGAATGAGGTTATACGAAGATCAGGGAAGAAAGT it was 1.13; in that of CCTAGTTGGTCAGGAGGTCAAACACCGGATATGA, 4.09. In the case of TCTTGTAGATCACTAGAGGTTAAGAAAGTGCGCT it was 2.06. TCATATAGGTAAATACTAGGTGAAAGTCCGATCT showed a PBM binding z-score of 1.19. Sequence CCTTGCAGGCCAGGGTCACTCAAGCATTTCGCTT came in with a PBM binding z-score of 2.69. In turn, TCTTGTAGATCAGCAGGTTAAAAAAGCTGGCCAA showed a PBM binding z-score of 0.495. For TTTCCAAGGTGAAGGTCGTTGATCCCTCTGTAGA, the PBM binding z-score was found to be 1.45. In the case of TCGAGTAGGTTAGTCGGGGGATTCAGCCAACATA it was 0.946.

Take AATTACGGGTCAACGAGGTTATAGCACGCGTATA: the PBM binding z-score stood at 7.73. TTACCAAGGTGAGCTTAGGTCGTTGATCCAACTC gave a PBM binding z-score of 0.561. TCTAGTTTGTCACGGAGGTCACACACGACGGGTA registered a PBM binding z-score of 4.63.

Take TCTCGGACGACACGAAGGTCAGAGCTTTCCAGAG: the PBM binding z-score stood at 1.2. The sequence ATATGTGGGTTAAGGGTCATTCAGGTTGGTTCGC had a PBM binding z-score of 5.79.

GGAACGAGGGCTAAGTTGATAGCATCTGTCGACG returned a PBM binding z-score of -0.701. In the case of GGTACAGGGTCAAGGCCAGAGTACGCGTATTGAT it was 4.52; in that of TCATATAGGTAATTGCTAGGTGAAAGTCCGATCT, 0.884. In the case of ATCTCTAGGTAAAAGTTCAGTAAATCCCGAGGAT it was 1.19. In the case of TAGCCTAGGTCATGCGGGCCGGTATAGTGTCGGC it was 2.22; in that of GCGACTGGGGAATCAGCAGGTTACCATAACTTAA, -0.497; in that of TCTTGTATATCAAAGGTTAAGAAAGCCGAAGCCT, 1.91. GCGACTGTGGCAAAGCAGGTTACCATAAGGTTGG showed a PBM binding z-score of -0.352. CGAACTAGGTCAAGGAAAGTGAATCTCCGCACGC showed a PBM binding z-score of 1.02. Regarding CAGCCTAGGTCAGGGCCAGTATGGGAGGAACGTT, the PBM binding z-score is -0.0336.

As for TAGCCTAGGTCATTGGGCCGGTATAGTACGCATC, the PBM binding z-score was determined as 2.11.

Consider CCTACTGGGCCAAAATGGTCATTGATGCCGATAA, for which the PBM binding z-score is -0.0666. In the case of ATACCAAGGTGATCGTGAGGTCATTGATACTAAC it was 5.31; in that of TGTCAAAGTTCAAAGGTAACGTAGGTATCCACAC, 5.15. TCTCGGAGGACACGAAAGATCAGAGCTCGACATC registered a PBM binding z-score of 0.0612. TCTATTAGTTGAAGGACAACCGACGAGTCCGTTT gave a PBM binding z-score of 1.23.

In turn, CCTACTGGGGCAAGGTCATTGATCAGTCAAAGCA displayed a PBM binding z-score of 3.59. Regarding ATATGTAGGTTAAGGGTCATTAAGGTTGGTTCGC, the PBM binding z-score was 6.19.

In turn, AGGATGAGGTTACCAAAGATCAGGGAAACGCTTG showed a PBM binding z-score of 1.45.

TGTCAAAGTTCAAAGTTAACGTAAGTATCCACAC: the PBM binding z-score turned out to be 4.57. In the case of CGAACTAGGTCGTTGACAGGACAGTGAATAGTAA it was 0.71.
